According to PMC4336329 (PLoS ONE, 2015):
In all, about 310,000 compounds went through this assay and about 14,000 (4.5%) showed an effect of 50% or more. The effect is printed as a negative number. This excerpt belongs to a sample that is enriched for strong results.

Target: human ether-à-go-go-related gene (hERG) potassium channel (human, UniProt Q12809)
Assay: primary screen, population patch clamp on CHO cells stably expressing hERG; higher = less effect of the substance
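Also: peak tail current of the secondary pulse compared with the same well before compound.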

Sequence of human ether-à-go-go-related gene (hERG) potassium channel (Q12809 whole entry, looked up): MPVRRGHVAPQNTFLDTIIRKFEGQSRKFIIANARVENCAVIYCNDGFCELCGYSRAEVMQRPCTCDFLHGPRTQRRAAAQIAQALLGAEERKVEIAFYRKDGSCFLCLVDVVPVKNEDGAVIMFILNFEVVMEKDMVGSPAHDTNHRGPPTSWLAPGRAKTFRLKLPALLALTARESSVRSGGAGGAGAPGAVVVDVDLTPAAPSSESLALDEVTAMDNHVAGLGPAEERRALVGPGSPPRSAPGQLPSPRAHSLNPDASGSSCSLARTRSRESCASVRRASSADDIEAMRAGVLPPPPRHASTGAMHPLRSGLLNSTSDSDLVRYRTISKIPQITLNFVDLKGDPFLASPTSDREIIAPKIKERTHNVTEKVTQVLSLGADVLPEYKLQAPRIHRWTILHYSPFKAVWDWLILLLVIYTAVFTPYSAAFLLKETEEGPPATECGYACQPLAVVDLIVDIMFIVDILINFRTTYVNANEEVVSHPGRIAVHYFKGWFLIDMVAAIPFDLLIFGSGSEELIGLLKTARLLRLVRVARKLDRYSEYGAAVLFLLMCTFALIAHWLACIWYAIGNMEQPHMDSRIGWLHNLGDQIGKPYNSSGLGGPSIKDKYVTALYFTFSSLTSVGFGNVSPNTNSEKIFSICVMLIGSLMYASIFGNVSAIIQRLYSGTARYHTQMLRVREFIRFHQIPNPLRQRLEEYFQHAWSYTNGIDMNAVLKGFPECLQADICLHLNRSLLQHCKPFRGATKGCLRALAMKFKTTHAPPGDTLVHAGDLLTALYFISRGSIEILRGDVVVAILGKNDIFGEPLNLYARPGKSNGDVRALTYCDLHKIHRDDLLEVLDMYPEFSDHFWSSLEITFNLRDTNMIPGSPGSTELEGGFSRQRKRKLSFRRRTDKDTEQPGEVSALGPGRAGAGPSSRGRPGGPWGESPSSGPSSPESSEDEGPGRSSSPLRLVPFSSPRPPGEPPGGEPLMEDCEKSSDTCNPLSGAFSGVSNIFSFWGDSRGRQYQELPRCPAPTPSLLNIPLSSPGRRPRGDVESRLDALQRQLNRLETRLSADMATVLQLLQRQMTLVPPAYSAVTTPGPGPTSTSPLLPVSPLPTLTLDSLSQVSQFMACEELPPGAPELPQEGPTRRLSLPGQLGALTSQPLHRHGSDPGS

Row | Compound | hERG current change (%, negative = inhibition) at 10uM
1 | Cc1ccc(CNC(=O)CN2CCN(Cc3ccc(Cl)cc3)C2=O)cc1 | -20.9%
2 | CC(NC(=O)CN1CCCC1)c1ccccc1 (centres unmarked) | 21%
3 | CCc1cc(=O)oc2c3c(cc(OCC(=O)NCCCn4ccnc4)c12)OC(C)(C)CC3 | -51.1%
4 | CO/N=C/c1cccn1-c1nccc(OC)c1C#N | 19.1%
5 | COCCSc1ccccc1C(=O)Nc1ccc2c(c1)OCCO2 | 5.7%
6 | CCN(CC)CC(=O)Nc1ccc(Cl)cc1C(=O)c1ccccc1 | -21.2%
7 | COc1ccc2oc(C(=O)OCC(=O)NCC3CCCO3)c(C)c2c1 (centres unmarked) | 2.35%
8 | Cl.NC(=O)c1c(NC(=O)c2ccccc2)sc2c1CCN(Cc1ccccc1)C2 | 7.85%
9 | COc1ccc(NC(=O)CSc2nnc(-c3ccccc3)n2N)cc1 | -4.04%
10 | COC(=O)C1=C(C)N(Cc2ccccc2)C(=NCc2ccc(OC)cc2)N[C@H]1c1cccc(F)c1 | 6.76%
11 | CCN1CCN(c2ccc(NC(=O)c3ccc(C#N)cc3F)cc2Cl)CC1 | -72.1%
12 | COc1ccc(C(=O)N/N=C/c2ccc(OC)c(CN3CCN(c4ccc(F)cc4)CC3)c2)cc1 | -74.2%
13 | O=C(CN1CCN(C(=O)c2ccco2)CC1)Nc1cccc([N+](=O)[O-])c1 | -49.1%
14 | COC(=O)CN(C)C(=O)c1ccc(OC)c(OC2CCN(C(C)C)CC2)c1 | 13.1%
15 | O=S(=O)(c1ccc(NC(=S)N/N=C/c2c3ccccc3cc3ccccc23)cc1)N1CCOCC1 | 8.09%
16 | O=C(CCCOC(=O)c1ccc(O)cc1O)c1ccc(F)cc1 | -11.6%
17 | CCOc1ccc(CN2CCN(Cc3[nH]c4ccccc4c3C)CC2CCO)cc1 (centres unmarked) | -75.8%
18 | Cc1onc(-c2ccccc2Cl)c1C(=O)Nc1nnc(-c2ccc(Cl)cc2Cl)s1 | 17%
19 | CCn1cc(C(=O)NC2CCCCCC2)c(=O)c2ccc(C)nc21 | -4.88%
20 | CCCN(CC(=O)Nc1ccccc1C)C(=O)c1ccc(C(=O)c2ccccc2)cc1 | -25.9%

Row | Compound | hERG current change (%, negative = inhibition) at 10uM
21 | CC(=O)c1ccc(C(=O)N2CCCC(C(=O)c3cc(F)ccc3F)C2)s1 (centres unmarked) | 2.88%
22 | O=C(Nc1ccccc1[N+](=O)[O-])c1ccc(S(=O)(=O)N2CCCC2)cc1 | 1.84%
23 | Cc1ccc(CCN2CC(C(=O)N3CCN(c4ccc(F)cc4)CC3)CC2=O)cc1 (centres unmarked) | -57.4%
24 | Cc1ccc(OCC(O)CN2CCN(c3ccc(C)cc3)CC2)cc1 (centres unmarked) | -28%
25 | CCOc1ccc(N2C(=O)CC(N3CCN(c4ccc([N+](=O)[O-])cc4)CC3)C2=O)cc1 (centres unmarked) | -28.3%
26 | CCCN1C(=O)/C(=c2\sc3nc(=O)c(Cc4ccc(C)cc4)nn3c2=O)c2ccccc21 | 21.2%
27 | CCn1c(=O)n(CC(=O)NCc2ccccc2OC)c(=O)c2ccccc21 | 8.2%
28 | COc1ccc(NC(=O)Cn2c(=O)n(-c3ccccc3)c(=O)c3sccc32)c(OC)c1 | 0.835%
29 | COc1ccc(OC)c(CNn2c(-c3cccc(C)c3)nc3ccccc3c2=O)c1 | 6.92%
30 | CCC(=O)N1N=C(c2cccs2)CC1c1ccc(C)cc1 (centres unmarked) | 2.52%
31 | CCCCCc1cc(=O)oc2c(C(CCN3CCCCC3)c3ccc4c(c3)OCO4)c(OC)cc(OC)c12 (centres unmarked) | -54.3%
32 | c1csc(-c2nnc(NC3CCCCC3)c3ccccc23)c1 | -75.4%
33 | O=C(Nc1ccc(-n2cccn2)cc1)C1CCN(Cc2ccccn2)CC1 | -16.7%
34 | COc1ccc2c(C)cc(N3CCOCC3)nc2c1 | -7.7%
35 | O=C(CCCCCn1c(=S)[nH]c2ccc(N3CCOCC3)cc2c1=O)NC1CCN(Cc2ccccc2)CC1 | -9.35%
36 | COc1ccc(NC(=O)c2ccc3c(c2)OCCO3)cc1OC | 9.47%
37 | O=C(COc1ccc(Cl)cc1)Nc1ccc2c(c1)nc1n2CCOC1 | -34%
38 | Cc1n[nH]c(C)c1S(=O)(=O)N1CCCC(C(=O)NCC2COc3ccccc3O2)C1 (centres unmarked) | 0.365%
39 | CN(C)CCCN(Cc1ccccc1)C(=S)Nc1ccc(F)c(Cl)c1 | -24.3%
40 | COc1ccc(CCNC(=S)NC2CCN(Cc3ccccc3)CC2)cc1 | -36.9%

Row | Compound | hERG current change (%, negative = inhibition) at 10uM
41 | CN1CCCN(c2ccc([N+](=O)[O-])nc2)CC1 | 2.45%
42 | Cc1cccc(C(=O)NC(=S)NNC(=O)Cc2ccccc2)c1 | 3.66%
43 | CCOC(=O)C1CCN(C(=O)c2sc3nc(-c4ccccc4)cn3c2C)CC1 | -41%
44 | CCC1CCCCN1CCCNC(=O)c1ccc(CS(=O)(=O)c2ccc(Br)cc2)o1 (centres unmarked) | -56.7%
45 | CCCCC(=O)Nc1ccc(C(=O)N2CCN(C)CC2)cc1 | 6.41%
46 | CCN(CC)C(=O)CC(c1ccc(OC)cc1)c1c(O)cc(OC)cc1OC (centres unmarked) | -1.57%
47 | CC1CN(Cc2ccc(C#N)cc2Cl)CC(C)O1.Cl (centres unmarked) | 0.479%
48 | Cc1ccc(OCC(O)CN2CC3(C)CC2CC(C)(C)C3)cc1.O=C(O)C(=O)O (centres unmarked) | -53.6%
49 | Cn1ccnc1C(O)c1ccc(OCc2ccccc2)cc1 (centres unmarked) | 4.19%
50 | COc1ccc(NC(=O)NNC(=O)C(C)Oc2ccc3ccccc3c2)cc1OC (centres unmarked) | -16.2%
51 | COc1ccccc1N1CCN(C(=O)c2c(-c3ccccc3Cl)noc2C)CC1 | -51.2%
52 | COc1cccc(NC(=S)N(CCCN2CCN(C)CC2)Cc2ccco2)c1 | -36.2%
53 | CC1CC(C)CN(S(=O)(=O)c2cccc(C(=O)N3CCN(c4ccc(F)cc4)CC3)c2)C1 (centres unmarked) | -51.9%
54 | CCCC(=O)Nc1c2c(nn1-c1cccc(Cl)c1)CS(=O)(=O)C2 | -53.4%
55 | COc1cc(C(C)=O)ccc1OCC(=O)Nc1ccc(Cl)c(S(=O)(=O)N2CCOCC2)c1 | -66.7%
56 | Cc1ccccc1NC(=S)N(CCCN1CCOCC1)Cc1cccs1 | -39.9%
57 | CCOC(=O)c1c(S(=O)(=O)NCC(=O)Nc2ccc(F)cc2)c(C)n(C)c1C | 14.5%
58 | COc1ccc(-n2cc(CNCc3cccnc3)c(-c3cccc(F)c3)n2)cc1 | -47.7%
59 | O=C(NCCc1ccc(Cl)cc1)c1ccc(CNc2c(N3CCOCC3)c(=O)c2=O)cc1 | 25.7%
